Consider eight molecules from PubChem BioAssay (NCATS).

Inconclusive results are not listed. The source made the active and inactive calls. Unless noted, calls come from the whole dose curve; as a rule, active = well fitted curve in the direction sought with a large enough effect; inconclusive = small, poorly fitted or top-dose-only effect, or another doubt; inactive = no such curve, though single readings can be large; an effect the other way counts as inactive or inconclusive.

Assay [1] is described as follows: qHTS for Inhibitors of the Functional Ribonucleoprotein Complex (vRNP) of Lymphocytic Choriomeningitis Arenaviruses (LCMV): Viability assay - alamar blue signal for LCMV Primary Screen (AID 1347085; calls by dose curve; tested in HEK293 reporter line; note: nearly all actives have a fitted effect of over 80% in size; note: potency is the fitted concentration of half-maximal effect). (qHTS replaces the single test concentration by a dilution series.)
The target of assay [2] is Nucleoprotein (Lymphocytic choriomeningitis virus (strain Armstrong)) (UniProt P09992). The assay can be described thus: qHTS for Inhibitors of the Functional Ribonucleoprotein Complex (vRNP) of Lymphocytic Choriomeningitis Arenaviruses (LCMV): LCMV Primary Screen - GLuc reporter signal (AID 1347086; calls by dose curve; note: nearly all actives have a fitted effect of over 70% in size; note: potency is the fitted concentration of half-maximal effect).
Assay [3] is described as follows: qHTS of pediatric cancer cell lines to identify multiple opportunities for drug repurposing: Primary screen for TC32 cells (AID 1347089). Note: nearly all actives have a fitted effect of over 60% in size. Note: potency is the fitted concentration of half-maximal effect. The gist of the method: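 Luminescent CellTiter-Glo read-out of metabolically active TC32 cells after 48 h compound exposure. Primary: MIPE 11-point, 0.78 nM–46 µM; NPC 8-point, 0.59 nM–46 µM. Confirmatory: 11-point dilutions.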

Assay [4] is described as follows: qHTS of pediatric cancer cell lines to identify multiple opportunities for drug repurposing: Primary screen for DAOY cells (AID 1347090). Note: nearly all actives have a fitted effect of over 55% in size. Note: potency is the fitted concentration of half-maximal effect. The gist of the method:
(§1)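 Eight- or eleven-point concentration series, 48 h treatment at 37 degrees C in growth media; readout CellTiter-Glo luminescence. Potency and efficacy were taken from the concentration-response curves.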

Assay [5] is described as follows: qHTS of pediatric cancer cell lines to identify multiple opportunities for drug repurposing: Primary screen for U-2 OS cells (AID 1347096). Note: nearly all actives have a fitted effect of over 50% in size. Note: potency is the fitted concentration of half-maximal effect. The gist of the method: (§2)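 Cells (500-1,000/well) in growth media were settled 5 h at 37 degrees C, then given compounds for 48 h. Viability was read as CellTiter-Glo luminescence. Primary runs used MIPE at 11 points (0.78 nM-46 µM) and NPC at 8 points (0.59 nM-46 µM); follow-ups used 11 points.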

Assay [6] is described as follows: qHTS of pediatric cancer cell lines to identify multiple opportunities for drug repurposing: Primary screen for Saos-2 cells (AID 1347097). Note: nearly all actives have a fitted effect of over 40% in size. Note: potency is the fitted concentration of half-maximal effect. The gist of the method:
(§3)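 Primary screen of approved and investigational compounds on cells in growth media at 37 degrees C, 5% CO2. MIPE set at 11-point and NPC set at 8-point dilutions; viability scored by ATP-based luminescence at 48 hours.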

Assay [7] is described as follows: qHTS of pediatric cancer cell lines to identify multiple opportunities for drug repurposing: Primary screen for SK-N-SH cells (AID 1347098). Note: nearly all actives have a fitted effect of over 65% in size. Note: potency is the fitted concentration of half-maximal effect. The gist of the method: (§4)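 Cells (500-1,000/well) rested 5 h, then received compounds for 48 h; metabolically active cells were measured by CellTiter-Glo luminescence. Final concentrations spanned up to 46 µM (MIPE, 11-point) or 0.59 nM-46 µM (NPC, 8-point) in primary screens, 11-point in follow-ups.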

A short description of assay [8]: qHTS of pediatric cancer cell lines to identify multiple opportunities for drug repurposing: Primary screen for NB1643 cells (AID 1347099). Note: nearly all actives have a fitted effect of over 50% in size. Note: potency is the fitted concentration of half-maximal effect. The gist of the method: as §3
Assay [9] can be described thus: qHTS of pediatric cancer cell lines to identify multiple opportunities for drug repurposing: Primary screen for LAN-5 cells (AID 1347100). Note: potency is the fitted concentration of half-maximal effect. The gist of the method:
as §2

A short description of assay [10]: qHTS of pediatric cancer cell lines to identify multiple opportunities for drug repurposing: Primary screen for BT-12 cells (AID 1347101). Note: nearly all actives have a fitted effect of over 25% in size. Note: potency is the fitted concentration of half-maximal effect. The gist of the method: as §4
Assay [11] is described as follows: qHTS of pediatric cancer cell lines to identify multiple opportunities for drug repurposing: Primary screen for Rh18 cells (AID 1347102). Note: nearly all actives have a fitted effect of over 65% in size. Note: potency is the fitted concentration of half-maximal effect. The gist of the method: as §2
A short description of assay [12]: qHTS of pediatric cancer cell lines to identify multiple opportunities for drug repurposing: Primary screen for RD cells (AID 1347104). Note: nearly all actives have a fitted effect of over 55% in size. Note: potency is the fitted concentration of half-maximal effect. The gist of the method: as §3
A short description of assay [13]: qHTS of pediatric cancer cell lines to identify multiple opportunities for drug repurposing: Primary screen for MG 63 (6-TG R) cells (AID 1347105). Note: nearly all actives have a fitted effect of over 50% in size. The gist of the method:
as §3

Assay [14] can be described thus: qHTS of pediatric cancer cell lines to identify multiple opportunities for drug repurposing: Primary screen for control Hh wild type fibroblast cells (AID 1347106).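 Note: series mostly up to about 46 µM; a drop in luminescence marks cytotoxicity and a rise apparent proliferation; nearly all actives have a fitted effect of over 55% in size.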 The gist of the method: as §2
Assay [15] is described as follows: qHTS of pediatric cancer cell lines to identify multiple opportunities for drug repurposing: Primary screen for BT-37 cells (AID 1347094). Note: potency is the fitted concentration of half-maximal effect. The gist of the method: as §3
Assay [16] is described as follows: qHTS of pediatric cancer cell lines to identify multiple opportunities for drug repurposing: Primary screen for NB-EBc1 cells (AID 1347095). Note: potency is the fitted concentration of half-maximal effect. The gist of the method:
as §3

Assay [17] in a line: qHTS of pediatric cancer cell lines to identify multiple opportunities for drug repurposing: Primary screen for SJ-GBM2 cells (AID 1347091). Note: potency is the fitted concentration of half-maximal effect. The gist of the method: as §1
Assay [18] can be described thus: qHTS of pediatric cancer cell lines to identify multiple opportunities for drug repurposing: Primary screen for A673 cells (AID 1347092). Note: nearly all actives have a fitted effect of over 45% in size. Note: potency is the fitted concentration of half-maximal effect. The gist of the method: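 A673 cells (500-1,000 cells/well in growth media) were pre-incubated 5 h at 37 degrees C, then exposed to compounds for 48 h. Viability was read as CellTiter-Glo luminescence; concentration-response curves came directly from the primary screen.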

Assay [19] can be described thus: qHTS of pediatric cancer cell lines to identify multiple opportunities for drug repurposing: Primary screen for SK-N-MC cells (AID 1347093). Note: potency is the fitted concentration of half-maximal effect. The gist of the method: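 Metabolically active cells were quantified by ATP-dependent luminescence (CellTiter-Glo, 15 min at room temperature) following 48 h treatment. Cells had been plated at 500-1,000 per well and settled for 5 h beforehand.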

Assay [20] is described as follows: qHTS of pediatric cancer cell lines to identify multiple opportunities for drug repurposing: Primary screen for OHS-50 cells (AID 1347103). Note: potency is the fitted concentration of half-maximal effect; nearly all actives have a fitted effect of over 40% in size. The gist of the method: as §4

Nucleoprotein (Lymphocytic choriomeningitis virus (strain Armstrong)), sequence (P09992 whole entry, looked up): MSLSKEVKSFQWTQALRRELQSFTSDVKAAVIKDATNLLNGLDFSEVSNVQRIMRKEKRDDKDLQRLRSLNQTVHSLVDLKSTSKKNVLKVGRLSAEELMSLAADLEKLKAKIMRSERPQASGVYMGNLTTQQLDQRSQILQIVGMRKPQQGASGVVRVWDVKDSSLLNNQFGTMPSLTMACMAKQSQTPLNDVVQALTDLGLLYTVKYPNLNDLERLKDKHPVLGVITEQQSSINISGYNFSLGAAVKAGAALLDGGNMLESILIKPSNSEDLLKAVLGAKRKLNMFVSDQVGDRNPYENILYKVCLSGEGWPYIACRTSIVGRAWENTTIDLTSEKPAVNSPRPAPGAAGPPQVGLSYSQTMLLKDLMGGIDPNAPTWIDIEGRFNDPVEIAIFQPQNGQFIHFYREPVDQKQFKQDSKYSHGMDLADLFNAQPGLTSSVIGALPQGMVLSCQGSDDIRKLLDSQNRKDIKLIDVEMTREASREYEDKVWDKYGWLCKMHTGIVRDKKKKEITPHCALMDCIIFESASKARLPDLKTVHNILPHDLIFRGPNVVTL

In the case of `CCCCCCCCCC(CC)c1ccc(S(=O)(=O)O)cc1` (stereo not drawn), the Potency entry in assay [1], in [2], in [3], in assay [4], in assay [5] and in assay [7] was “inactive” in each case. For the same molecule, the Potency result in assay [8], in assay [9], in assay [10], in [11], in [12] and in assay [13] was “inactive” throughout. Besides, in [14], the Potency result was “inactive”. Moreover, in assay [6], the Potency is 30600 nM (active).
Turning to `CCO/N=C(\CC)C1=C(O)CC(c2c(C)cc(C)cc2C)CC1=O` (stereo not drawn), the Potency result in [1], in [2], in assay [3], in assay [4], in assay [15] and in assay [16] was “inactive” throughout. In addition, the Potency entry in [5], in assay [9], in assay [13] and in assay [14] was “inactive” each time.
Turning to `CC(C)[C@H]1C(=O)N[C@H](CO)Cc2c[nH]c3cccc(c23)N1C`, in [1], the Potency was 10900 nM (active). Further, the Potency entry in assay [2], in [3], in assay [17], in [15], in [5] and in assay [7] was “inactive” throughout. Further, the Potency result in assay [8], in [10], in assay [11] and in assay [12] was “inactive” in each case.
As for `C[C@@H]1CC[C@H]2[C@@H](C)C(=O)O[C@@H]3O[C@@]4(C)CC[C@H]1[C@]32OO4`, the Potency entry in assay [1], in [2], in assay [3], in [17], in assay [18] and in [5] was “inactive” throughout. The Potency result in [6], in [7], in assay [8], in assay [9], in assay [11] and in [14] was “inactive” each time. In [19], the Potency is 11800 nM (active).
On to `C[C@H]1CCCC=CC2C[C@H](O)C[C@@H]2[C@H](O)C=CC(=O)O1` (stereo partly drawn), for which the Potency in assay [1] is 19.3 nM (active); in assay [2] it was 10.9 nM (active); in [3], 13.1 nM (active); in [17], 1 nM (active); in assay [19] it was 1 nM (active); in assay [15], 1 nM (active). For the same molecule, the Potency in assay [16] was 1 nM (active); in assay [5], 1 nM (active); in assay [6], 3720 nM (active); in assay [7] it was 1 nM (active); in assay [8], 1 nM (active); in assay [9] it was 1 nM (active). For the same molecule, the Potency in assay [10], in assay [11], in assay [20] and in assay [12] was 1 nM (active) in each case.
As for `c1ccc(CCCN2CCN(CCOC(c3ccccc3)c3ccccc3)CC2)cc1`, the Potency entry in [1], in assay [2], in assay [3], in assay [5] and in assay [14] was “inactive” each time. Besides, the Potency was 29600 nM (active) in [4]; 23500 nM (active) in assay [18]; 24300 nM (active) in assay [15]; 26400 nM (active) in assay [8]; 29600 nM (active) in assay [9]; 21700 nM (active) in [20]. The Potency in assay [12] is 29600 nM (active).
In the case of `O=[N+]([O-])c1c2ccccc2cc2ccccc12`, the Potency result in [1], in assay [2], in assay [3], in [17], in [5] and in [9] was “inactive” throughout. Besides, the Potency result in assay [10], in [11], in assay [13] and in assay [14] was “inactive” each time.
For `C[C@]12CC[C@H](O)CC1=CC[C@H]1[C@H]3CCC(=O)[C@@]3(C)CC[C@@H]12`, the Potency result in assay [1], in assay [2], in assay [3], in [15], in assay [5] and in [7] was “inactive” each time. The Potency result in [10], in assay [11], in [12] and in [14] was “inactive” throughout. The figures for the Potency in assay [4] and in assay [19] were 23500 nM (active) and 16600 nM (active), respectively.
